# Reference: the supplement of paper PMC8728848
# The full list was thinned out, with the strongest signals kept by preference.
# How the values were obtained:
# Experiment in all cases: glycan array binding signal (z-score within array); higher = stronger binding
# Details in all cases: glycan notation: IUPAC condensed, linker removed
# [1] = target: Gal3S(b1-4)[Fuc(a1-3)]GlcNAc
# Procedure, shortened: (§1)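 Glycan array data were curated from 3228 arrays in the Consortium for Functional Glycomics database and kept only where the protein sequence was available. Glycan names were converted to IUPAC-condensed notation, and columns mapping to the same glycan were averaged. The binding signal is a within-array Z-score, averaged across arrays of the same protein sequence at different concentrations or buffers and across linkers. Negative Z-scores can be read as non-binding.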
# Gal3S6S(b1-4)GlcNAc6S = target: Gal3S6S(b1-4)GlcNAc6S
# Procedure, shortened: as §1
# Gal6S(b1-3)GlcNAc6S = target: Gal6S(b1-3)GlcNAc6S
# Procedure, shortened: as §1
# Gal6S(b1-4)GlcNAc6S = target: Gal6S(b1-4)GlcNAc6S
# Procedure, shortened: as §1
# [2] = target: GalNAc(a1-3)Fuc(a1-2)Gal(b1-4)GlcNAc(b1-3)[GalNAc(a1-3)Fuc(a1-2)Gal(b1-4)GlcNAc(b1-6)]GalNAc
# Procedure, shortened: as §1
# [3] = target: GalNAc(b1-3)Gal(a1-4)Gal(b1-4)GlcNAc
# Procedure, shortened: as §1
# GalNAc(b1-4)Gal(b1-4)Glc = target: GalNAc(b1-4)Gal(b1-4)Glc
# Procedure, shortened: as §1
# [4] = target: GalNAc(b1-4)GlcNAc(b1-3)GalNAc(b1-4)GlcNAc
# Procedure, shortened: as §1
# GalNAc(b1-4)GlcNAc6S = target: GalNAc(b1-4)GlcNAc6S
# Procedure, shortened: as §1
# GalNAc6S(b1-4)GlcNAc = target: GalNAc6S(b1-4)GlcNAc
# Procedure, shortened: as §1
# [5] = target: GlcA3S(b1-3)Gal(b1-4)GlcNAc(b1-3)Gal(b1-4)Glc
# Procedure, shortened: as §1
# [6] = target: GlcNAc(b1-2)[GlcNAc(b1-4)]Man(a1-3)[GlcNAc(b1-4)][GlcNAc(b1-2)Man(a1-6)]Man(b1-4)GlcNAc(b1-4)GlcNAc
# Procedure, shortened: as §1
# [7] = target: GlcNAc(b1-3)Gal(b1-4)GlcNAc(b1-3)Gal(b1-4)GlcNAc(b1-2)[GlcNAc(b1-3)Gal(b1-4)GlcNAc(b1-3)Gal(b1-4)GlcNAc(b1-6)]Man(a1-6)[GlcNAc(b1-3)Gal(b1-4)GlcNAc(b1-3)Gal(b1-4)GlcNAc(b1-2)Man(a1-3)]Man(b1-4)GlcNAc(b1-4)[Fuc(a1-6)]GlcNAc
# Procedure, shortened: as §1
# [8] = target: GlcNAc(b1-3)Gal(b1-4)GlcNAc(b1-3)Gal(b1-4)GlcNAc(b1-3)Gal(b1-4)GlcNAc(b1-2)[GlcNAc(b1-3)Gal(b1-4)GlcNAc(b1-3)Gal(b1-4)GlcNAc(b1-3)Gal(b1-4)GlcNAc(b1-6)]Man(a1-6)[GlcNAc(b1-3)Gal(b1-4)GlcNAc(b1-3)Gal(b1-4)GlcNAc(b1-3)Gal(b1-4)GlcNAc(b1-2)Man(a1-3)]Man(b1-4)GlcNAc(b1-4)[Fuc(a1-6)]GlcNAc
# Procedure, shortened: as §1
# [9] = target: GlcNAc(b1-3)Gal(b1-4)GlcNAc(b1-3)Gal(b1-4)GlcNAc(b1-3)Gal(b1-4)GlcNAc(b1-3)Gal(b1-4)GlcNAc(b1-2)Man(a1-3)[GlcNAc(b1-3)Gal(b1-4)GlcNAc(b1-3)Gal(b1-4)GlcNAc(b1-3)Gal(b1-4)GlcNAc(b1-3)Gal(b1-4)GlcNAc(b1-2)Man(a1-6)]Man(b1-4)GlcNAc(b1-4)[Fuc(a1-6)]GlcNAc
# Procedure, shortened: as §1
# [10] = target: GlcNAc(b1-4)GlcNAc(b1-4)GlcNAc
# Procedure, shortened: as §1
# Man(a1-6)Man = target: Man(a1-6)Man
# Procedure, shortened: as §1
# [11] = target: Neu5Ac(a2-3)Gal(b1-3)GalNAc
# Procedure, shortened: as §1
# [12] = target: Neu5Ac(a2-3)Gal(b1-3)GlcNAc(b1-3)Gal(b1-3)GlcNAc
# Procedure, shortened: as §1
# [13] = target: Neu5Ac(a2-3)Gal(b1-3)[Fuc(a1-4)]GlcNAc
# Procedure, shortened: as §1
# [14] = target: Neu5Ac(a2-3)Gal(b1-4)GlcNAc(b1-2)[Neu5Ac(a2-3)Gal(b1-4)GlcNAc(b1-6)]Man(a1-6)[Neu5Ac(a2-3)Gal(b1-4)GlcNAc(b1-2)Man(a1-3)][GlcNAc(b1-4)]Man(b1-4)GlcNAc(b1-4)GlcNAc
# Procedure, shortened: as §1
# [15] = target: Neu5Ac(a2-3)Gal(b1-4)[Fuc(a1-3)]GlcNAc(b1-3)Gal
# Procedure, shortened: as §1
# [16] = target: Neu5Ac(a2-3)Gal(b1-4)[Fuc(a1-3)]GlcNAc6S
# Procedure, shortened: as §1
# [17] = target: Neu5Ac(a2-3)Gal6S(b1-4)[Fuc(a1-3)]GlcNAc
# Procedure, shortened: as §1
# [18] = target: Neu5Ac(a2-6)Gal(b1-4)GlcNAc(b1-2)Man(a1-3)[GlcNAc(b1-2)Man(b1-4)GlcNAc(b1-2)Man(a1-6)]Man(b1-4)GlcNAc(b1-4)GlcNAc
# Procedure, shortened: as §1
# [19] = target: Neu5Ac(a2-6)Gal(b1-4)GlcNAc(b1-2)Man(a1-3)[Man(a1-6)]Man(b1-4)GlcNAc(b1-4)GlcNAc
# Procedure, shortened: as §1
# [20] = target: Neu5Ac(a2-6)Gal(b1-4)GlcNAc(b1-3)Gal(b1-4)[Fuc(a1-3)]GlcNAc(b1-3)Gal(b1-4)[Fuc(a1-3)]GlcNAc
# Procedure, shortened: as §1
# [21] = target: Neu5Ac(a2-6)Gal(b1-4)GlcNAc6S
# Procedure, shortened: as §1
# [22] = target: Neu5Ac(a2-8)Neu5Ac(a2-3)Gal(b1-4)GlcNAc
# Procedure, shortened: as §1
binder,measurement,setting,value
KISKRILTGKK [NK11 (Sus scrofa)],glycan array binding signal (z-score),[1],2.52
same,glycan array binding signal (z-score),Gal3S6S(b1-4)GlcNAc6S,1.05
same,glycan array binding signal (z-score),Gal6S(b1-3)GlcNAc6S,3.65
same,glycan array binding signal (z-score),Gal6S(b1-4)GlcNAc6S,2.58
same,glycan array binding signal (z-score),[2],-0.542
same,glycan array binding signal (z-score),[3],0.262
same,glycan array binding signal (z-score),GalNAc(b1-4)Gal(b1-4)Glc,-0.229
same,glycan array binding signal (z-score),[4],-0.419
same,glycan array binding signal (z-score),GalNAc(b1-4)GlcNAc6S,2.55
same,glycan array binding signal (z-score),GalNAc6S(b1-4)GlcNAc,0.009
same,glycan array binding signal (z-score),[5],-1.34
same,glycan array binding signal (z-score),[6],-0.207
same,glycan array binding signal (z-score),[7],2.97
same,glycan array binding signal (z-score),[8],2.73
same,glycan array binding signal (z-score),[9],0.231
same,glycan array binding signal (z-score),[10],-0.597
same,glycan array binding signal (z-score),Man(a1-6)Man,-0.205
same,glycan array binding signal (z-score),[11],0.104
same,glycan array binding signal (z-score),[12],-0.342
same,glycan array binding signal (z-score),[13],-0.073
same,glycan array binding signal (z-score),[14],0.405
same,glycan array binding signal (z-score),[15],0.515
same,glycan array binding signal (z-score),[16],3.52
same,glycan array binding signal (z-score),[17],-0.648
same,glycan array binding signal (z-score),[18],2.33
same,glycan array binding signal (z-score),[19],1.52
same,glycan array binding signal (z-score),[20],-0.044
same,glycan array binding signal (z-score),[21],0.729
same,glycan array binding signal (z-score),[22],-1.78
